Bioassay records deposited in PubChem by National Center for Advancing Translational Sciences (NCATS).
Sampled rows, rich in hits. Any-hit rate of the full collection: about 17%.
TDP1 cell CPT: qHTS for Inhibitors of human tyrosyl-DNA phosphodiesterase 1 (TDP1): qHTS in cells in presence of CPT. chicken DT40 Tdp1-/-;hTDP1 cells + 20 nM CPT, ATP luminescence, 48 h. Potency, µM (titrated, usually from 46.2 µM), most hits filed as inhibitors. actives 12% (n = 420,000); also: nearly all actives have a fitted effect of over 55% in size
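Chicken DT40 Tdp1-/- cells stably complemented with human TDP1 were seeded at 400 cells/well in medium containing 20 nM camptothecin, exposed to pin-transferred compounds, and grown at 37 °C for at least 48 hr. Viability was read as ATP luminescence.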
TDP1 inh: qHTS Assay for Inhibitors of Tyrosyl-DNA Phosphodiesterase (TDP1); Tyrosyl-DNA phosphodiesterase 1 (Homo sapiens), Q9NUW8; recombinant TDP1, AlphaScreen DNA substrate cleavage; Potency, µM (titrated, usually from 130 µM), usual class: inhibitors; actives 0.28% (n = 350,000); AID 485290, 2010; also: nearly all actives have a fitted effect of over 40% in size
Target sequence (Q9NUW8 whole entry, looked up): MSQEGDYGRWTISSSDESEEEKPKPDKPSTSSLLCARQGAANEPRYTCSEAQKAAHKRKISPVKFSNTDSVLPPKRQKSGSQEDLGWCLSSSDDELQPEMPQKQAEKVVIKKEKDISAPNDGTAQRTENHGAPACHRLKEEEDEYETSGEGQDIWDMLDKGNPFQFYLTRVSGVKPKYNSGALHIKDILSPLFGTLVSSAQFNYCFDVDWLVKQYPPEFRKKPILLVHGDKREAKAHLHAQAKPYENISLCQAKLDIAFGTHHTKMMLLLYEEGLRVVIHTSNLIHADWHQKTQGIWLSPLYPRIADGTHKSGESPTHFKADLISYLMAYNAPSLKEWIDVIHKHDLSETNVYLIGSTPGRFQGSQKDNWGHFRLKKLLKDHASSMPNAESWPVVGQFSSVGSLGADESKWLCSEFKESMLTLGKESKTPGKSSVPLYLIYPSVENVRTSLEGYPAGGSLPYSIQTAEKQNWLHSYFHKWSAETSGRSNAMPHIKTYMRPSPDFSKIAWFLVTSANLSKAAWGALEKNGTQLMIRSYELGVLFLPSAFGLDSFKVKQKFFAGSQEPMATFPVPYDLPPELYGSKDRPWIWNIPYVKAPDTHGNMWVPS
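Recombinant human Tdp1 (E. coli-expressed, 1 nM final) preincubated with compounds 15 min at room temperature, then 5'-biotin/3'-phosphotyrosine-FITC DNA substrate (15 nM final) added for 5 min. AlphaScreen beads (10 ug/ml final) added 10 min; cleavage lowers signal.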
ClpP mod: qHTS Assay for Activators of ClpP; ATP-dependent Clp protease proteolytic subunit (Bacillus subtilis (strain 168)), P80244; purified B. subtilis ClpP, FRET peptide cleavage, 20 min; Potency, µM (top dose mostly 57.5 µM); actives 1.9% (n = 340,000); active = well fitted falling curve with a large enough effect; inconclusive = small, poorly fitted or top-dose-only effect; inactive = no such curve, though single readings can be large or run the other way; also: the source files actives as falling curves though it sought activators and does not explain the sign; nearly all actives have a fitted effect of over 65% in size
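Purified B. subtilis ClpP, 10 microg/mL final in Tris/HCl pH8 with KCl, BSA, glycerol and Tween-20, cleaved an Abz/nitrotyrosine-quenched decapeptide. Fluorescence (ex 320, em 430) was read at 0 and 20 min at room temperature. Delta was normalized to 5.8 microM ADEP and DMSO/no-enzyme controls.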
TDP1 cell noCPT: qHTS for Inhibitors of human tyrosyl-DNA phosphodiesterase 1 (TDP1): qHTS in cells in absence of CPT; Potency, µM (titrated, usually from 46.2 µM), usual class: inhibitors; AID 686978, 2013; actives 15% (n = 420,000); DT40 Tdp1-/- hTDP1 cells, no CPT, ATP luminescence, 48 h; also: nearly all actives have a fitted effect of over 55% in size
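Growth of hTDP1-complemented DT40 Tdp1-knockout cells is measured by ATP luminescence after at least 48 hr compound exposure at 37 °C, with DMSO substituting for the 20 nM CPT used in the parallel screen.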
Large screens that a line does not name were inactive. Unless noted, calls follow the shape of the dose curve; as a rule, active = well fitted curve in the direction sought with a large enough effect; inconclusive = small, poorly fitted or top-dose-only effect, or another doubt; inactive = no such curve, though single readings can be large; an effect the other way counts as inactive or inconclusive.

CSCCC(NC(=O)c1ccco1)C(=O)NCC1CCCO1 (stereo not drawn)	TDP1 cell noCPT 3.3µM
COc1ccc(NC(=O)Cc2coc3cc(C)c(C(C)C)cc23)cc1S(=O)(=O)N1CCOCC1	TDP1 cell CPT 12µM, TDP1 cell noCPT 12µM
CCOC(=O)c1ccc(S(=O)(=O)NNS(=O)(=O)c2ccc(C)cc2)cc1	none (no result: TDP1 inh)
CCc1nn(CC(=O)Nc2cccc(C(C)=O)c2)c(=O)c2cc3sccc3n12	TDP1 cell CPT 18.4µM, TDP1 cell noCPT inconclusive
COc1ccc(CCNC(=O)C(C)n2nc(C)c3sc4ccccc4c3c2=O)c(OC)c1 (stereo not drawn)	TDP1 cell CPT 21µM, TDP1 cell noCPT 16µM
O=C(c1ccccc1)N1CCN(C(=O)c2nn3c(C(F)(F)F)cc(-c4ccccc4)nc3c2Br)CC1	TDP1 cell CPT inconclusive, TDP1 cell noCPT 18µM (no result: ClpP mod)
Oc1ccc2ccccc2c1/C=N/Nc1ccccc1	none
CO[C@@H]1COC(=O)[C@H](COCc2ccccc2)NC(=O)C/C=C\[C@@H](C)[C@H](OC)COC(=O)[C@H](COCc2ccccc2)NC(=O)C/C=C\[C@H]1C	none (no result: TDP1 cell CPT, ClpP mod, TDP1 cell noCPT)
Cc1c(Cl)cccc1NC(=O)Nc1ccc(C(N)=O)cc1	none (no result: ClpP mod)
CCN(C[C@H]1N[C@@](CC)(C(=O)OC)[C@H]2C(=O)N(C)C(=O)[C@@H]12)S(=O)(=O)c1ccc(C)cc1	none
Cc1cc(C)c(C(=O)COc2cccnc2[N+](=O)[O-])cc1C	TDP1 cell CPT 4.1µM, TDP1 cell noCPT 5.8µM
CCN(Cc1ccccc1)S(=O)(=O)c1ccc(N2CCCCS2(=O)=O)cc1	TDP1 cell CPT inconclusive, TDP1 cell noCPT inconclusive
Fc1ccc(-n2ncc3c(Nc4ccc5c(c4)OCCO5)ncnc32)cc1	TDP1 cell CPT 13µM, TDP1 cell noCPT 29µM
COc1cc(-c2nnc(-c3ccncc3)o2)ccc1OCc1ccccc1	TDP1 cell CPT inconclusive, TDP1 cell noCPT 9.2µM
COc1cc2c(cc1OC)C(c1ccccc1)N(Cc1ccc(S(=O)(=O)NC(=O)c3ccco3)cc1)CC2 (stereo not drawn)	none (no result: TDP1 inh)
Cc1ccc(C(=O)Nc2nnc(S(=O)(=O)N(C)Cc3ccc(Cl)cc3)s2)cc1	TDP1 cell CPT inconclusive, TDP1 cell noCPT inconclusive
Cc1nc(NCCc2ccc(S(N)(=O)=O)cc2)c2c(C)c(C)sc2n1	TDP1 cell CPT 16µM, TDP1 cell noCPT 15µM
Cc1nc(NCCNC(=O)c2ccco2)c2c(C)c(C)sc2n1	TDP1 cell CPT inconclusive, TDP1 cell noCPT 21µM
O=C(Nc1ccc(Cl)c(Cl)c1)c1cccc(S(=O)(=O)NCc2cccnc2)c1	TDP1 cell CPT 5.8µM, TDP1 cell noCPT 12µM
O=C(CSc1n[nH]c(-c2ccccn2)n1)Nc1ccc(F)cc1	TDP1 cell CPT inconclusive, TDP1 cell noCPT 7.3µM (no result: ClpP mod)
CC1=C(C(=O)Nc2ccccc2)C2(CCCCC2)C(C#N)=C(SCC(N)=O)N1	TDP1 cell CPT inconclusive, TDP1 cell noCPT 16.4µM
C=C(C)CN=CC1(C)CCC(C)=CO1 (stereo not drawn)	TDP1 cell CPT 16µM, TDP1 cell noCPT 18µM (no result: TDP1 inh)
COc1ccc(C)cc1NC(=O)C(=O)NCCc1csc2nc(-c3ccccc3F)nn12	none
CN(Cc1ccco1)c1ncnc2ccc(-c3cccnc3)cc12	TDP1 cell CPT 15µM, TDP1 cell noCPT 18µM (no result: ClpP mod)
Cc1ccc2c(c1)C1(C(=O)N2)N2CCCC2C(C(=O)c2ccc3ccccc3c2)C12C(=O)Nc1ccccc12 (stereo not drawn)	TDP1 cell CPT 16µM, TDP1 cell noCPT inconclusive (no result: ClpP mod)
C[C@H]1CN([C@@H](C)CO)C(=O)c2cc(Br)cnc2O[C@H]1CN(C)Cc1ccc(Oc2ccccc2)cc1	TDP1 cell CPT 18µM, TDP1 cell noCPT 16µM (no result: TDP1 inh)
COc1ccc(Cn2ccnc2SCC(=O)Nc2ccc3c(c2)OCCO3)cc1	TDP1 cell CPT inconclusive
CC1=C(C(N)=O)C(c2cccc(O)c2)n2ncnc2N1 (stereo not drawn)	none
CC(=O)Nc1ccc(NC(=O)C2(C)Cc3c(-c4ccc5c(c4)OCO5)ccnc3O2)cc1 (stereo not drawn)	none (no result: TDP1 inh)
Cc1ccc(CNC(=O)CCCCCn2c(=O)c3sccc3n(CC(=O)Nc3ccc(C)c(F)c3)c2=O)cc1	TDP1 cell noCPT inconclusive
O=C(c1ccco1)N1CCC2(CCN(Cc3nccs3)CC2)CC1	none (no result: TDP1 inh, ClpP mod)
